Experimental data reported in PubChem BioAssay.

Test: P. aeruginosa biofilm formation inhibitors, primary screen, strain PAO1, LB-PBS medium, absorbance 600 nm (AID 1176); further: test concentration not given here
Details: P. aeruginosa PAO1 growth/biofilm, A600, 12 h; higher = more signal; call rule not given here

z-score, inactive:
CC1CC/C=C\[C@H]2OC34C=CCN(c5ccc6ccccc6c5)C(=O)[C@H]3N(CCCCCO)C(=O)[C@@H]4C2C(=O)O1 (stereo not given in full) -0.484
CN1C(=O)C2C=CC(C(O)C(C)(C)C)N(Nc3ccccc3)C2C1=O (stereo not given) 0.695
Cc1ccc(S[C@]2(C(=O)NCCCN(C)C)CC(=O)N(Cc3ccccc3)[C@@H]2c2ccc(CO)cc2)cc1 0.317
O=C1O[C@H](c2ccccc2)[C@H](c2ccccc2)N2[C@H]1[C@@H](C(=O)NC[C@H](O)c1ccccc1)[C@]1(C(=O)Nc3ccc(C#CC4=CCCCC4)cc31)[C@H]2c1ccc(O)cc1 2.02
O=C(CS)NCCCCCNC(=O)[C@H]1C[C@H]2C(=O)N[C@@H](Cc3ccccc3)C(=O)N2[C@H]1c1cccc(OCCO)c1 0.932
CCCC[C@H]1OB(O)C[C@H]2C1=C(COc1ccccc1)C[C@H]1C(=O)N(Cc3ccccc3)C(=O)[C@H]12 -0.802
O=c1cccc(-c2cccc3ccccc23)o1 0.794
CCCCCN1CC=CC23O[C@@H]4C=CCCOC(=O)C4[C@H]2C(=O)N(CCCO)[C@@H]3C1=O (stereo not given in full) -0.289
CS(=O)(=O)CCOC(=O)C1=CC(c2ccc(CO)cc2)=CC(c2cccs2)N(Cc2cccc(OC(F)(F)F)c2)C=C1C(=O)OCCS(C)(=O)=O (stereo not given) 0.907
C#C[C@H](O[Si](C#CCCCCCC)(C(C)C)C(C)C)c1ccccc1 -0.984
COc1ccc([Si](C)(C)[C@@H]2[C@@H](CCO)O[C@]3(C(=O)N(Cc4ccccc4)c4ccc(N(C=O)c5ccccc5)cc43)[C@H]2C)cc1 3.19
C=C(COC)C(=O)CC[C@H](OC(=O)c1cccnc1)c1ccccc1OCCO 1.45
C=CCC(OC(C)=O)[C@@H]1[C@@H](N(Cc2cc3ccccc3o2)C(=O)c2ccc(C)cc2)c2cc(OCCCO)ccc2N1C(=O)c1ccc(-c2ccccc2)cc1 (stereo not given in full) 0.444
NC(=O)[C@]1(Cc2ccccc2)N=C(c2ccc(OCCCO)cc2)O[C@@H]1c1ccccc1 0.246
[N-]=[N+]=NCc1ccccc1C[C@]1(C(=O)NCCN2CCOCC2)N=C(c2ccc(OCCCO)cc2)O[C@H]1c1ccccc1CN=[N+]=[N-] 0.428
CCOC(=O)C1=CC[C@@H](c2cccc(Cl)c2)N(S(=O)(=O)c2ccc(C)cc2)[C@H]1c1ccc(C#N)cc1 1.68
O=c1cccc(-c2ccccc2)o1 0.421
CC(=O)NCCCC[C@@H]1NC(=O)[C@@H]2C[C@H](C(=O)NCc3ccc(F)cc3)[C@H](c3ccc(O)cc3)N2C1=O -0.226
O=C1OCCC=C[C@H]2OC34C=CCN(c5ccc6ccccc6c5)C(=O)[C@H]3N(CCCCCCO)C(=O)[C@@H]4C12 (stereo not given in full) -0.497
O=C1OCCC/C=C\[C@H]2OC34C=CCN(Cn5nnc6ccccc65)C(=O)[C@H]3N(CCCO)C(=O)[C@@H]4C12 (stereo not given in full) 0.77
CC(C)OC(=O)C1=CCC(c2cccc(Cl)c2)O1 (stereo not given) 0.905
O=C1[C@H]2C=C(Br)[C@H](C[C@@H]2OCCOCCO)[C@@]12CO2 0.379
O=c1cccc(-c2ccc3ccccc3c2)o1 -0.281
CCCCCCCCCCC(O)C1C=CC2C(=O)N(c3ccccc3)C(=O)C2N1Nc1ccc([N+](=O)[O-])cc1 (stereo not given) 0.285
CN1C(=O)C2C=CC(C(O)c3ccccc3)N(NC(=O)OC(C)(C)C)C2C1=O (stereo not given) 0.31
CN(C)CCCC[C@@H]1NC(=O)[C@@H]2C[C@H](C(=O)NCCCCCCN)[C@H](c3ccc(O)cc3)N2C1=O 0.643
CCOC(=O)C[C@H]1[C@H](OC(=O)c2cc3ccccc3oc2=O)[C@@H](NC(=O)c2ccc3ccccc3c2)c2cc(OCCCO)ccc2N1C(=O)c1ccccc1 -0.647
COc1ccc([Si](C)(C)[C@@H]2[C@@H](CCO)O[C@]3(C(=O)N(Cc4ccc(N5C(=O)c6cccc7cccc5c67)cc4)c4ccccc43)[C@H]2C)cc1 1.51
O=C(NCC(O)CO)[C@@]1(Cc2ccccc2)COC(c2ccc(OCCCO)cc2)=N1 (stereo not given in full) 0.385
CC(C)(C)OC(=O)CC[C@]1(C(=O)NCC(O)CO)N=C(c2ccc(OCCCO)cc2)O[C@H]1c1ccccc1CN=[N+]=[N-] (stereo not given in full) 1.65
C=C(/C(=C/C[C@@H](OC(C)=O)c1ccc(CO)o1)c1cnc2ccccc2c1)C(C)C 0.0721
O=C1O[C@H](c2ccccc2)[C@H](c2ccccc2)N2[C@H]1[C@@H](C(=O)NC[C@H](O)c1ccccc1)[C@]1(C(=O)Nc3ccc(C#CC4(O)CCCCCC4)cc31)[C@H]2c1ccccc1OCCO 2.83
O=C1C[C@@](C(=O)O)(c2ccc([N+](=O)[O-])cc2)[C@@H](c2ccc(CO)cc2I)N1C1CCCCC1 1.16
COc1ccc(CCNC(=O)[C@@]2(C)c3ccccc3C(=O)N(Cc3ccccc3)[C@H]2c2ccc(CO)cc2)cc1 0.938
CC1CC/C=C\[C@H]2OC34C=CCN(Cn5nnc6ccccc65)C(=O)[C@H]3N(CCCO)C(=O)[C@@H]4C2C(=O)O1 (stereo not given in full) -0.221
